These results are taken from the supplement of paper PMC7057948, “A genome-wide approach for identification and characterisation of metabolite-inducible systems” (Nature Communications, 2020).
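Wherever relative induction of RFP reporter vs primary effector (background-corrected) is given: RFP excited at 585 nm with emission read at 620 nm, culture medium blanks subtracted from fluorescence and absorbance prior to normalisation.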

The first experiment has as its system heterologous acrylate-inducible system. Put plainly: relative induction of RFP reporter vs primary effector; higher = stronger activation. Conditions: inducer concentration 5 mM; 6 h; Cupriavidus necator H16; minimal medium + 0.4% gluconate. The procedure: (§1)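 Orthogonality screen of 21 primary inducers against 21 transcription factor/inducible promoter–mRFP biosensors in C. necator H16 in minimal medium, robotic 96-well format, 5 mM inducer, 30 °C. OD-normalised RFP fluorescence was read 6 h later and expressed as relative induction (%) = 100 × (FL compound − FL uninduced)/(FL primary inducer − FL uninduced); mean of n=4. Cognate pairs (100% by definition) omitted.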
On to `NCCC(=O)O` [β-alanine], for which the “relative induction of RFP reporter” value was -2.33%.
Turning to `O=C(O)C(=O)c1ccccc1` [phenylglyoxylate], the “relative induction of RFP reporter” value was -2.28%.
Same read-out and setting: the same measure for `O=C(O)CS(=O)(=O)O` [sulfonatoacetate]: -0.561%.
On to `CC(=O)C(C)O` (stereo unspecified) [acetoin], for which the “relative induction of RFP reporter” value is -1.85%.
On to `N[C@@H](Cc1ccc(O)cc1)C(=O)O` [L-tyrosine], for which the “relative induction of RFP reporter” value is -2.03%.
Still for that read-out and setting: for `O=c1[nH]c(=O)c2nc[nH]c2[nH]1` [xanthine] the value was -1.68%.
Still for that read-out and setting: for `OC1OC[C@H](O)[C@H](O)[C@H]1O` (mixture of isomers) [L-arabinose] the value was -0.681%; for `O=C(O)C(O)C(O)C(=O)O` (stereo unspecified) [tartrate], -0.36%; for `O=C(O)c1ccccc1` [benzoate], -1.5%.
Take `O=C(O)c1ccccc1O` [salicylate]: the “relative induction of RFP reporter” value is -1.06%.
On the same count and under the same terms, for `C=C(CC(=O)O)C(=O)O` [itaconate] the value was -0.778%.
As for `O=C(O)C1CCCCC1` [cyclohexane-1-carboxylate], the “relative induction of RFP reporter” value is -0.97%.
Still for that read-out and setting: for `O=C(O)c1ccc(O)c(O)c1` [3,4-dihydroxybenzoate] the value was -0.891%.
With `O=CO` [formate], the “relative induction of RFP reporter” value was -0.251%.
As for `N[C@@H](Cc1ccccc1)C(=O)O` [L-phenylalanine], the “relative induction of RFP reporter” value was -1.94%.
The same measure, in the same setting: the same measure for `O=C(O)CCO` [3-hydroxypropanoate]: 2.83%; for `Nc1ccccc1C(=O)C[C@H](N)C(=O)O` [L-kynurenine]: -1.79%.

The test system of the next experiment is heterologous cumate-inducible system. The experiment is described as above. Conditions: inducer concentration 5 mM; 6 h; Cupriavidus necator H16; minimal medium + 0.4% gluconate. On the procedure: as §1
As for `NCCC(=O)O` [β-alanine], the “relative induction of RFP reporter” value is -1.44%.
Still for that read-out and setting: for `O=C(O)C(=O)c1ccccc1` [phenylglyoxylate] the value was -1.12%; for `O=C(O)CS(=O)(=O)O` [sulfonatoacetate], 0.916%.
Same read-out and setting: for `CC(=O)C(C)O` (stereo unspecified) [acetoin] the value was -1.61%.
Same read-out and setting: the same measure for `N[C@@H](Cc1ccc(O)cc1)C(=O)O` [L-tyrosine]: -2.72%.
With `O=c1[nH]c(=O)c2nc[nH]c2[nH]1` [xanthine], the “relative induction of RFP reporter” value was -0.479%.
On the same count and under the same terms, for `OC1OC[C@H](O)[C@H](O)[C@H]1O` (mixture of isomers) [L-arabinose] the value was -0.337%; for `O=C(O)C(O)C(O)C(=O)O` (stereo unspecified) [tartrate], -0.8%.
The same measure, in the same setting: the same measure for `O=C(O)c1ccccc1` [benzoate]: -1.2%; for `O=C(O)c1ccccc1O` [salicylate]: 0.792%; for `C=C(CC(=O)O)C(=O)O` [itaconate]: -0.202%.
For the molecule `O=C(O)C1CCCCC1` [cyclohexane-1-carboxylate], the “relative induction of RFP reporter” value came out at 2.49%.
Still for that read-out and setting: for `O=C(O)c1ccc(O)c(O)c1` [3,4-dihydroxybenzoate] the value was -0.667%; for `O=CO` [formate], -0.422%.
Still for that read-out and setting: for `N[C@@H](Cc1ccccc1)C(=O)O` [L-phenylalanine] the value was -2.37%; for `O=C(O)CCO` [3-hydroxypropanoate], -0.514%.
On to `Nc1ccccc1C(=O)C[C@H](N)C(=O)O` [L-kynurenine], for which the “relative induction of RFP reporter” value is -0.886%.
The same measure, in the same setting: for `C=CC(=O)O` [acrylate] the value was 0.803%.

In another experiment the test system is heterologous itaconate-inducible system. The description is as above. Conditions: inducer concentration 5 mM; 6 h; Cupriavidus necator H16; minimal medium + 0.4% gluconate. On the procedure: as §1
Turning to `NCCC(=O)O` [β-alanine], the “relative induction of RFP reporter” value is -0.489%.
On the same count and under the same terms, for `O=C(O)C(=O)c1ccccc1` [phenylglyoxylate] the value was -0.288%; for `O=C(O)CS(=O)(=O)O` [sulfonatoacetate], 0.693%; for `CC(=O)C(C)O` (stereo unspecified) [acetoin], 0.0808%.
Turning to `N[C@@H](Cc1ccc(O)cc1)C(=O)O` [L-tyrosine], the “relative induction of RFP reporter” value turned out to be 0.264%.
As for `O=c1[nH]c(=O)c2nc[nH]c2[nH]1` [xanthine], the “relative induction of RFP reporter” value was 0.00052%.
Turning to `OC1OC[C@H](O)[C@H](O)[C@H]1O` (mixture of isomers) [L-arabinose], the “relative induction of RFP reporter” value amounted to 0.00235%.
Take `O=C(O)C(O)C(O)C(=O)O` (stereo unspecified) [tartrate]: the “relative induction of RFP reporter” value came to 0.359%.
Regarding `O=C(O)c1ccccc1` [benzoate], the “relative induction of RFP reporter” value is -0.0216%.
For the molecule `O=C(O)c1ccccc1O` [salicylate], the “relative induction of RFP reporter” value was -0.0867%.
The same measure, in the same setting: for `O=C(O)C1CCCCC1` [cyclohexane-1-carboxylate] the value was 0.233%; for `O=C(O)c1ccc(O)c(O)c1` [3,4-dihydroxybenzoate], 0.251%.
As for `O=CO` [formate], the “relative induction of RFP reporter” value stood at 0.516%.
Same read-out and setting: for `N[C@@H](Cc1ccccc1)C(=O)O` [L-phenylalanine] the value was -0.26%; for `O=C(O)CCO` [3-hydroxypropanoate], 0.017%; for `Nc1ccccc1C(=O)C[C@H](N)C(=O)O` [L-kynurenine], -0.412%.
As for `C=CC(=O)O` [acrylate], the “relative induction of RFP reporter” value was determined as 0.117%.

The next experiment has as its system AcoR/P_H16_RS19445 acetoin biosensor (pEH052). Put plainly: relative induction of RFP reporter vs primary effector (background-corrected); higher = stronger activation of the biosensor. Conditions: inducer concentration 5 mM; 6 h; Cupriavidus necator H16; minimal medium + 0.4% gluconate. The procedure: (§2)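 C. necator H16 strains, each carrying one of 21 transcription factor/inducible promoter–mRFP biosensor plasmids, were grown in minimal medium in 96-well plates (robotic platform). Each was exposed to 46 structurally or metabolically related compounds at 5 mM at 30 °C. OD-normalised RFP fluorescence was read 6 h later and expressed as relative induction (%) = 100 × (FL compound − FL uninduced)/(FL primary inducer − FL uninduced); mean of n=4.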
Take `O=CC(=O)O` [glyoxylate]: the “relative induction of RFP reporter” value is -0.798%.
The same measure, in the same setting: for `CCC(=O)O` [propanoate] the value was -1.68%; for `O=C(O)/C=C/C(=O)O` [fumarate], -1.09%; for `O=C(O)C[C@H](O)C(=O)O` [L-malate], -0.197%.
Same read-out and setting: for `O=C(O)/C=C\C=C/C(=O)O` [cis,cis-muconate] the value was -0.277%; for `O=C(O)c1cccnc1` [nicotinate], -2.26%.
Take `Oc1ccccc1O` [catechol]: the “relative induction of RFP reporter” value turned out to be 1.82%.
With `O=C(O)[C@@H](O)[C@@H](O)[C@H](O)[C@@H](O)C(=O)O` [glucarate], the “relative induction of RFP reporter” value worked out at 16.6%.
For the molecule `O=C(O)c1ccc(O)cc1` [4-hydroxybenzoate], the “relative induction of RFP reporter” value amounted to 0.234%.
Turning to `O=C(O)C(O)c1ccccc1` (stereo unspecified) [mandelic acid], the “relative induction of RFP reporter” value was found to be 4.07%.
Turning to `O=c1cc[nH]c(=O)[nH]1` [uracil], the “relative induction of RFP reporter” value was -0.264%.
With `O=C(O)C(O)C(=O)O` [tartronic acid], the “relative induction of RFP reporter” value amounted to 0.914%.

A further experiment deals with AraC/P_araBAD L-arabinose biosensor (pEH176). Described as above. Conditions: inducer concentration 5 mM; 6 h; Cupriavidus necator H16; minimal medium + 0.4% gluconate. The procedure:
as §2
In the case of `O=CC(=O)O` [glyoxylate], the “relative induction of RFP reporter” value worked out at 0.00961%.
Regarding `CCC(=O)O` [propanoate], the “relative induction of RFP reporter” value was -0.00959%.
`O=C(O)/C=C/C(=O)O` [fumarate]: the “relative induction of RFP reporter” value is 0.0135%.
On the same count and under the same terms, the same measure for `O=C(O)C[C@H](O)C(=O)O` [L-malate]: 0.0102%.
Regarding `O=C(O)/C=C\C=C/C(=O)O` [cis,cis-muconate], the “relative induction of RFP reporter” value is -0.0203%.
For `O=C(O)c1cccnc1` [nicotinate], the “relative induction of RFP reporter” value amounted to 0.00152%.
The same measure, in the same setting: the same measure for `Oc1ccccc1O` [catechol]: -0.00935%.
In the case of `O=C(O)[C@@H](O)[C@@H](O)[C@H](O)[C@@H](O)C(=O)O` [glucarate], the “relative induction of RFP reporter” value was -0.00794%.
Still for that read-out and setting: the same measure for `O=C(O)c1ccc(O)cc1` [4-hydroxybenzoate]: -0.0125%; for `O=C(O)C(O)c1ccccc1` (stereo unspecified) [mandelic acid]: 0.0229%.
Turning to `O=c1cc[nH]c(=O)[nH]1` [uracil], the “relative induction of RFP reporter” value is -0.0292%.
On the same count and under the same terms, the same measure for `O=C(O)C(O)C(=O)O` [tartronic acid]: -0.0176%.
